The panel holds about 83,000 compounds, 20% with a hit somewhere; the sample as a whole holds those more often.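 Cell lines were cultured in 96-well plates, exposed to a single compound concentration, and assessed for percent growth 48 hours later.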 Unmarked numbers belong to inactive results. Activity calls are given as the source filed them.

The experiment concerns A549/ATCC NSCLC. The experiment is described as follows: NCI-60 one-dose screen, 48 h (100 = growth as untreated, 0 = no growth, -100 = all killed). The conditions noted are these: 10 µM unless noted. As to the method:
Growth inhibition of the A549/ATCC human Non-Small Cell Lung tumor cell line is measured as a screen for anti-cancer activity. Cells are grown in 96 well plates and exposed to the test compound for 48 hours. Compounds are tested at a single concentration, which is 10^-5 M for most compounds. The reported endpoint is percent growth (GI% or GIPRCNT), where numbers from 0 - 100% represent growth inhibition, and numbers from -100% - 0 represent cell death. For example, a value of 40 represents 60% growth inhibition. A value of 0 means no net growth occurred over the course of the experiment. A value of -40 indicates 40% of cells at the beginning of the experiment died by the end of the experiment. A value of -100 means all cells are dead at the end of the experiment.
NCI-60 Human Tumor Cell Lines Screen was performed using the standard one-dose NCI protocol, which is described in more detail at https://dtp.cancer.gov/discovery_development/nci-60/default.htm.
Compounds with GIPRCNT values below 10 were considered active. Activity score was based on GIPRCNT using the following formula: […]
Score is 0 for GIPRCNT values of 100 or above, 50 for GIPRCNT values of 0, and 100 for GIPRCNT values of -100.
For the compound `CC(=O)N1N=C(c2cccc(-n3cccc3)c2)CC1c1cccc(F)c1` (stereo not given), the growth is 95.2%.
`CN1CCN(Cc2ccc(NC(=O)c3cncc(C#Cc4cnc5ccc(N6CCN(C)CC6)nn45)c3)cc2C(F)(F)F)CC1`: the growth was -71.4% (active).
Regarding `CCCCCCCn1cc2c(NCCc3ccccc3)ncnc2n1`, the growth is 98.2%.
The result for `CC(=O)C1=C(C)NC(NNC(N)=S)=NC1c1ccccc1` (stereo not given) reads 87.9%; that for `NS(=O)(=O)c1ccc(Nc2nc(Nc3ccccc3)nc3nnc(SCC(=O)NC4CCCCC4)n23)cc1`, 108%.
For `CCOc1ccc(C(=O)Nc2ncc(Cc3ccc(F)cc3)s2)cc1` the value was 33.6%.
In the case of `CCCCNNC(=O)c1ccc(-c2cccc(F)c2F)cc1`, the growth was 34.2%.
On to `N#Cc1ccccc1Cn1c2nc(=N)c3ccccc3c-2nc2ccccc21`, for which the growth is 44.3%.
As for `C=CCn1c(-c2nc3ccc(C(=C(C#N)C#N)c4ccccc4)cc3[nH]2)cc2cc(Br)ccc21`, the growth was 51.7%.
The result for `CC(C)c1ccc(NCc2cn(-c3ccc(C(=O)O)cc3)nc2-c2cc(C(F)(F)F)cc(C(F)(F)F)c2)cc1` reads 79.8%; that for `Nc1nc(-c2cccc([N+](=O)[O-])c2)c(N=Nc2ccc(Br)cc2)s1`, -20.3% (active); that for `Cc1ccc(-c2nn(-c3ccccc3)cc2/C=C/C(=O)c2ccc(NC(=O)CCCCCCC(=O)NO)cc2)cc1`, 76.9%.
Consider `N/C(=N\C(N)=N\c1nc2ccccc2s1)c1ccc(C(F)(F)F)cc1`, for which the growth is 6.31% (active).
For the compound `Cn1cc(-c2nc(N)nnc2-c2c[nH]c3ccc(Br)cc23)c2cc(Br)ccc21`, the growth is 49.7%.
For `Cc1ccc(-c2cc3nc(C(Cl)Cl)nc(-c4cccs4)n3n2)cc1` the value was 67.9%; for `COc1ccc(/C(N)=N/C(N)=N/c2nc3ccccc3s2)cc1`, 33.1%.
The result for `COc1cc(C2N=C(NNc3ccccc3)NC(C)=C2C(C)=O)ccc1O` (stereo not given) reads 95.5%; that for `Nc1nc(-c2cccc([N+](=O)[O-])c2)c(N=Nc2cccc([N+](=O)[O-])c2)s1`, 17.5%.
For `N#Cc1cn(Cc2ccc(Cl)cc2Cl)c(C(=O)c2ccc(Br)cc2)c1N` the value was 98.2%; for `O=C1CCC(N2C(=O)c3ccc(NS(=O)(=O)c4ccccc4OC(F)(F)F)cc3C2=O)C(=O)N1` (stereo not given), 78.7%; for `Cc1cc(-c2ccc(Cl)cc2)n(Cc2nnc(SCC(=O)Nc3ccc(S(N)(=O)=O)cc3)n2C2CCCCC2)n1`, 98.4%.
As for `COc1ccc(C2CC(c3ccc(Nc4nc(NCCO)nc(N5CCOCC5)n4)cc3)=Nc3c(N)nc(N)nc3N2)cc1` (stereo not given), the growth was 104%.
For `CCCCCc1ccc(S(=O)(=O)Nc2cccc(-c3csc(NCCN4CCN(C)CC4)n3)c2)cc1` the value was 72.6%; for `CCCCCc1ccc(S(=O)(=O)Nc2cccc(-c3csc(NC(=O)CN4CCN(CCO)CC4)n3)c2)cc1`, 78.9%.
For `NC(N)=Nc1ccc(Oc2ccc(Nc3ccc(Cl)c(C(F)(F)F)c3)cc2)cc1` the value was 31.1%; for `O=C1[C@H]2Cc3c([nH]c4ccccc34)[C@@H](c3ccc(Br)cc3)N2C(=O)CN1C1CCN(CC2CCCCC2)CC1`, -77.3% (active); for `Cc1cc(C(NC(=O)CCCCCNc2cccc3c2C(=O)N(C2CCC(=O)NC2=O)C3=O)c2ccc3c(c2)OC(F)(F)O3)c(O)c2ncccc12` (stereo not given), 66.7%.
On to `CC(C)(C)c1ccc(C(=O)Nc2sc3c(c2C(N)=O)CC/C(=N\O)C3)cc1`, for which the growth is 24.1%.
On to `NC(N)=Nc1ccc(Oc2cccc(Nc3ccc(Br)c(C(F)(F)F)c3)c2)cc1`, for which the growth was 33.7%.
Regarding `Nc1cc(F)ccc1NC(=O)c1ccc(NC(=O)C/C=C/c2cccnc2)cc1`, the growth was 55.9%.
The result for `N#Cc1cccc(NC(=O)c2cc(-c3ccc(F)cc3F)ccc2O)c1` reads 11.3%; that for `CC1=NC2=NN3C(=NN2C(c2ccccc2)=C1)N=NC(c1ccc(Br)cc1)=C3c1ccc(Br)cc1`, 109%.
Consider `C=CC(=O)N1CCC=C(c2cc3c(N[C@H](C)c4ccccc4)ncnc3[nH]2)C1`, for which the growth is 52.1%.
The result for `COc1cccc(/C=C(/C)c2ccc3cccc(OC)c3[o+]2)c1O` reads 102%; that for `C=CCN(C)S(=O)(=O)/N=C1\NC(=O)NC1=C(Cl)Cl`, 103%; that for `C[C@@H](Nc1c(C#N)cnc2ccc(-c3cnc(Cl)c(NS(C)(=O)=O)c3)cc12)c1ccccc1`, 4.78% (active).
For `COC(=O)c1ccc(NC2=C/C(=N/S(=O)(=O)c3ccc(C(=O)O)cc3)c3ccccc3C2=O)cc1` the value was 98.7%; for `CN1CCN(c2ccc(/C=N/Nc3nc4ccccc4c(=O)n3-c3ccccc3)cc2)CC1`, 103%; for `NC(=O)c1cccc(C#CCNC[C@H]2C[C@@H](n3ccc4c(Cl)ncnc43)[C@H](O)[C@@H]2O)c1`, 101%.
The result for `COc1cc2c(cc1OC)C(Sc1ccc(F)cc1)c1c(nc(N)c(C#N)c1N)O2` (stereo not given) reads -30% (active).
